# In paper PMC5540273 (PLoS ONE, 2017):
# Legend:
# Conditions in all cases: concentration: 1 μM, replicates: in singlicate; n = 1
# ADCK4 = test system: ADCK4
# AKT1 = test system: AKT1
# AKT2 = test system: AKT2
# AKT3 = test system: AKT3
# ALK = test system: ALK
# AMPK-alpha1 = test system: T1, AMPK-alpha1
# T1 construct: gene PRKAA1
# AMPK-alpha2 = test system: T2, AMPK-alpha2
# T2 construct: gene PRKAA2
# ANKK1 = test system: ANKK1
# ARK5 = test system: T3, ARK5
# T3 construct: gene NUAK1
# ASK1 = test system: T4, ASK1
# T4 construct: gene MAP3K5
# 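Further: KINOMEscan kinase panel screen.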
SMILES,%Inh (ADCK4) [%],%Inh (AKT1) [%],%Inh (AKT2) [%],%Inh (AKT3) [%],%Inh (ALK) [%],%Inh (AMPK-alpha1) [%],%Inh (AMPK-alpha2) [%],%Inh (ANKK1) [%],%Inh (ARK5) [%],%Inh (ASK1) [%]
COc1cccc(CC(=O)N2CCc3cc(-c4cn(C)c5ncnc(N)c45)ccc32)c1 [GSK2608899],0,0,8,27,5,15,25,6,19,14
CC(C)c1nc(-c2cccc(NS(=O)(=O)c3c(F)cccc3F)c2)c(-c2ccnc(Nc3ccc(N4CCOCC4)nc3)n2)s1.Cl [GSK1723980],100,0,11,0,19,74,91.4,5,1,0
Cc1cccc(Nc2nc(NCCN)ncc2C(N)=O)c1 [GSK1292139],42,0,0,0,46,0,0,94.9,64,0
Cl.O=C(Nc1ccc(Oc2ccc3[nH]c(NC(=O)c4ccco4)nc3c2)cc1)Nc1cc(C(F)(F)F)ccc1F [GW683134],0,0,12,0,27,0,16,1,12,0
Fc1cc(Cl)ccc1Nc1ccnc2cc(-c3ccc(CN4CCOCC4)o3)ccc12 [GW560109],13,0,0,19,62,0,21,16,4,16
CC(C)c1nc(-c2ccc(F)c(NS(=O)(=O)c3c(F)cccc3F)c2)c(-c2ccnc(Nc3ccc(N4CCOCC4)nc3)n2)s1 [GSK1804250],88,0,13,2,26,59,69,23,21,0
O=C(Nc1c(F)cccc1F)c1cc(C(=O)c2ccccc2F)c[nH]1 [GSK1326180],20,0,0,0,33,0,0,2,0,8
N#Cc1cnc2cc(-c3cnc(CNCCN4CCOCC4)s3)ccc2c1Nc1ccc(Oc2ccccc2)cc1 [GW664114],36,0,0,0,34,21,30,45,10,5
O=C(Nc1n[nH]c2nc(-c3cccc(O)c3)ccc12)C1CC1 [SB-711805],0,0,0,4,0,0,0,0,0,0
COC(=O)Nc1nc2ccc(Oc3ccc(NC(=O)Nc4cc(C(F)(F)F)ccc4F)cc3)cc2[nH]1.Cl [GW654607],54,0,100,0,18,19,15,13,9,12
CCn1cnc2c(NCc3ccccc3)ncnc21 [SKF-96418],0,0,0,0,0,3,0,0,0,0
CC(C)NCC(Cc1ccccc1)NC(=O)c1cc(Br)c(-c2ccnc3[nH]ccc23)s1.Cl.Cl (stereo not drawn) [GSK1383281],87,90,73,86,32,57,41,17,62,0
Cn1cc(-c2cnc(N)c3c(-c4ccc5c(c4)CCN5C(=O)Cc4ccccc4)csc23)cn1 [GSK2593074],0,14,0,8,0,17,0,0,3,21
Cl.Cl.NCC(NC(=O)c1cc(-c2cccnc2)c(-c2ccnc3[nH]ccc23)s1)c1ccccc1 (stereo not drawn) [GSK1323434],71,7,10,86,23,0,0,0,0,0
COc1cccc(NC(=O)NCCNc2ccnc(Nc3ccc(F)cc3)n2)c1 [GSK1379879],41,0,0,0,36,0,0,14,16,20
O=C(Nc1n[nH]c2nc(-c3ccccc3)ccc12)C1CC1 [SB-708999],12,14,9,0,3,17,12,63,8,18
Cc1ccccc1CC(=O)N1CCc2cc(-c3cn(C)c4ncnc(N)c34)ccc21 [GSK2603346],3,0,4,0,20,18,23,0,42,30
Cc1ccc(O)cc1Nc1ccnc2cc(-c3ccc(CN4CCCCC4)o3)ccc12 [GW557777],88,0,3,0,0,0,0,0,0,37
O=C(Nc1n[nH]c2cc(-c3cccs3)ccc12)C1CC1 [SB-731284],0,0,0,0,28,0,0,45,0,0
COc1cccc(-c2nc(-c3ccccc3)[nH]c2-c2ccncc2)c1 [SB-610250],77,0,0,0,18,17,2,0,0,2
Fc1cc(Cl)ccc1Nc1ccnc2cc(-c3ccc(CN4CCSCC4)o3)ccc12 [GW560106],31,0,2,0,28,3,18,14,13,0
Cc1ccc(C)c(NC(=O)Nc2ccc(C)c(-c3ccc(C(=O)Nc4ccncc4)cc3)c2)c1 [GSK1398473],25,0,0,0,38,15,0,0,17,0
Cc1ccc(O)cc1Nc1ccnc2ccc(C(C)(C)C)cc12 [GW856805],88,27,29,18,44,8,19,7,0,1
O=C(O)C(F)(F)F.O=c1[nH]ccc2nc(N[C@@H]3CCNC3)nc(Nc3cc(Cl)cc(Cl)c3)c12 [GSK2188764],14,0,0,0,90.5,87,90,97.1,99.5,0
Cc1cc(-c2c(-c3ccc(F)cc3)ncn2CCCN2CCOCC2)nc(N)n1 [SB-222517],0,16,0,23,0,10,27,0,0,0
COc1cc(Nc2ccnc3cc(-c4ccncc4)ccc23)cc(OC)c1OC.Cl [GW494610],14,0,10,0,29,5,32,0,12,0
CCn1c(-c2nonc2N)nc2c(-c3ccccc3)ncc(OCCCN)c21.O=C(O)C(F)(F)F.O=C(O)C(F)(F)F [GSK260205],26,72,75,74,25,0,0,0,0,0
Nc1ncc(-c2ccc3nccc(-c4ccncc4)c3c2)cc1S(=O)(=O)N1CCCCC1 [GSK1693850],33,0,1,0,22,0,1,35,0,14
CN(c1ccc2c(c1)nc(NCc1ccccc1)n2C)c1ccnc(Nc2ccc(CS(C)(=O)=O)cc2)n1.Cl [GW811603],7,0,0,1,49,2,0,0,0,9
COc1ccc(C)c(Nc2ccnc(Nc3ccc(-c4cnc[nH]4)cc3)n2)c1.Cl [GW784041],53,14,0,8,0,30,0,0,99.3,0
